In PubChem BioAssay AID1159580 (chemical genetic matrix, 2015):
Out of some 5,500 compounds screened, about 2,000 (36%) were called active. Roughly 18% stayed inconclusive and do not appear here. No stated cut-off is given here; in the data, active means normalized growth mostly below about 0.91 (no sharp cut-off); inconclusive means no clear call, values can overlap the other calls; inactive means mostly above about 0.92. The list shows a part of the results.

Assay: chemical genetic growth profiling, strain panel (AID 1159580);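 further: tested at 20 µM; growth read once vehicle control cultures reached saturation at 30 °C; 1 = growth at the plate median or of vehicle wells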
Conditions: growth OD

Measured: normalized growth

C[C@@H](CO)NC(=O)C1C=C2c3cccc4[nH]cc(c34)C[C@H]2N(C)C1 (some centres not stated)
inactive: S. cerevisiae deletion strains, locus YJR075W, strain HOC1, stronger effect = lower value 1.03 | S. cerevisiae deletion strains, locus YKL009W, strain mrt4, stronger effect = lower value 0.976 | S. cerevisiae deletion strains, locus YKL068W, stronger effect = lower value 0.993 | S. cerevisiae deletion strains, locus YKL085W, strain MDH1 (second series), stronger effect = lower value 0.982 | S. cerevisiae deletion strains, locus YKL085W, strain MDH1, stronger effect = lower value 0.982 | S. cerevisiae deletion strains, locus YKL160W, strain elf1, stronger effect = lower value 1.04 | S. cerevisiae deletion strains, locus YKL190W, strain CNB1, stronger effect = lower value 1.01 | S. cerevisiae deletion strains, locus YKR001C, strain vps1, stronger effect = lower value 0.997 | S. cerevisiae deletion strains, locus YKR026C, strain gcn3, stronger effect = lower value 1.01 | S. cerevisiae deletion strains, locus YKR091W, strain srl3, stronger effect = lower value 1.01 | S. cerevisiae deletion strains, locus YLL001W, strain dnm1, stronger effect = lower value 1.04 | S. cerevisiae deletion strains, locus YLL026W, stronger effect = lower value 1.03 | S. cerevisiae deletion strains, locus YLL041C, strain sdh2, stronger effect = lower value 1.01 | S. cerevisiae deletion strains, locus YLR027C, strain aat2, stronger effect = lower value 1.03 | S. cerevisiae deletion strains, locus YLR039C, strain RIC1, stronger effect = lower value 1.02 | S. cerevisiae deletion strains, locus YLR058C, strain SHM2, stronger effect = lower value 1 | S. cerevisiae deletion strains, locus YLR102C, strain apc9, stronger effect = lower value 0.993 | S. cerevisiae deletion strains, locus YLR113W, strain HOG1, stronger effect = lower value 1.07 | S. cerevisiae deletion strains, locus YLR221C, strain rsa3, stronger effect = lower value 0.97 | S. cerevisiae deletion strains, locus YLR258W, strain gsy2, stronger effect = lower value 1.01 | S. cerevisiae deletion strains, locus YLR262C, strain YPT6 (second series), stronger effect = lower value 1.04 | S. cerevisiae deletion strains, locus YLR262C, strain YPT6, stronger effect = lower value 1.05 | S. cerevisiae deletion strains, locus YLR268W, strain sec22, stronger effect = lower value 1.02 | S. cerevisiae deletion strains, locus YLR320W, strain mms22, stronger effect = lower value 1 | S. cerevisiae deletion strains, locus YLR330W, strain CHS5, stronger effect = lower value 0.994 | S. cerevisiae deletion strains, locus YLR342W, strain FKS1 (second series), stronger effect = lower value 0.973 | S. cerevisiae deletion strains, locus YLR342W, strain FKS1, stronger effect = lower value 1.03 | S. cerevisiae deletion strains, locus YLR357W, strain rsc2, stronger effect = lower value 1 | S. cerevisiae deletion strains, locus YLR370C, strain arc18, stronger effect = lower value 1.02 | S. cerevisiae deletion strains, locus YLR371W, strain rom2, stronger effect = lower value 0.993 | S. cerevisiae deletion strains, locus YLR384C, strain iki3, stronger effect = lower value 0.998 | S. cerevisiae deletion strains, locus YLR418C, strain cdc73, stronger effect = lower value 1.02 | S. cerevisiae deletion strains, locus YML016C, strain PPZ1, stronger effect = lower value 0.991 | S. cerevisiae deletion strains, locus YML032C, strain rad52, stronger effect = lower value 0.981 | S. cerevisiae deletion strains, locus YML120C, strain ndi1, stronger effect = lower value 1.04 | S. cerevisiae deletion strains, locus YML124C, strain tub3, stronger effect = lower value 0.992 | S. cerevisiae deletion strains, locus YMR058W, strain fet3, stronger effect = lower value 1.03 | S. cerevisiae deletion strains, locus YMR078C, strain ctf18, stronger effect = lower value 0.985 | S. cerevisiae deletion strains, locus YMR125W, strain sto1, stronger effect = lower value 1.01 | S. cerevisiae deletion strains, locus YMR129W, stronger effect = lower value 1.01 | S. cerevisiae deletion strains, locus YMR205C, strain PFK2, stronger effect = lower value 1.04 | S. cerevisiae deletion strains, locus YMR223W, strain ubp8, stronger effect = lower value 0.988 | S. cerevisiae deletion strains, locus YMR231W, strain pep5, stronger effect = lower value 1 | S. cerevisiae deletion strains, locus YMR263W, strain SAP30, stronger effect = lower value 1.04 | S. cerevisiae deletion strains, locus YMR307W, strain GAS1, stronger effect = lower value 0.96 | S. cerevisiae deletion strains, locus YNL067W, strain RPL9B, stronger effect = lower value 1.05 | S. cerevisiae deletion strains, locus YNL071W, strain lat1, stronger effect = lower value 1 | S. cerevisiae deletion strains, locus YNL128W, strain TEP1, stronger effect = lower value 1.03 | S. cerevisiae deletion strains, locus YNL153C, strain GIM3, stronger effect = lower value 1.01 | S. cerevisiae deletion strains, locus YNL183C, strain NPR1, stronger effect = lower value 0.994 | S. cerevisiae deletion strains, locus YNL209W, strain ssb2, stronger effect = lower value 1 | S. cerevisiae deletion strains, locus YNL233W, strain BNI4, stronger effect = lower value 1.01 | S. cerevisiae deletion strains, locus YNL248C, strain rpa49, stronger effect = lower value 0.991 | S. cerevisiae deletion strains, locus YNL250W, strain rad50, stronger effect = lower value 1.01 | S. cerevisiae deletion strains, locus YNL271C, strain bni1, stronger effect = lower value 1 | S. cerevisiae deletion strains, locus YNL298W, strain CLA4, stronger effect = lower value 0.992 | S. cerevisiae deletion strains, locus YNL307C, strain MCK1, stronger effect = lower value 0.985 | S. cerevisiae deletion strains, locus YNL322C, strain KRE1 (second series), stronger effect = lower value 1.02 | S. cerevisiae deletion strains, locus YNL322C, strain KRE1, stronger effect = lower value 1.01 | S. cerevisiae deletion strains, locus YNR049C, strain mso1, stronger effect = lower value 1.01 | S. cerevisiae deletion strains, locus YNR052C, strain pop2, stronger effect = lower value 0.984 | S. cerevisiae deletion strains, locus YOL006C, strain TOP1, stronger effect = lower value 1.09 | S. cerevisiae deletion strains, locus YOL012C, strain htz1 0.782 | S. cerevisiae deletion strains, locus YOL147C, strain pex11, stronger effect = lower value 0.996 | S. cerevisiae deletion strains, locus YOR001W, strain rrp6, stronger effect = lower value 1.02 | S. cerevisiae deletion strains, locus YOR061W, strain CKA2, stronger effect = lower value 1 | S. cerevisiae deletion strains, locus YOR069W, strain VPS5, stronger effect = lower value 0.992 | S. cerevisiae deletion strains, locus YOR070C, strain gyp1, stronger effect = lower value 1 | S. cerevisiae deletion strains, locus YOR080W, strain dia2, stronger effect = lower value 1.02 | S. cerevisiae deletion strains, locus YOR083W, strain WHI5, stronger effect = lower value 1.02 | S. cerevisiae deletion strains, locus YOR106W, strain vam3, stronger effect = lower value 1.05 | S. cerevisiae deletion strains, locus YOR136W, strain idh2, stronger effect = lower value 0.988 | S. cerevisiae deletion strains, locus YOR144C, strain elg1, stronger effect = lower value 0.989 | S. cerevisiae deletion strains, locus YOR184W, strain ser1, stronger effect = lower value 1 | S. cerevisiae deletion strains, locus YOR231W, strain MKK1, stronger effect = lower value 1.04 | S. cerevisiae deletion strains, locus YOR265W, strain rbl2, stronger effect = lower value 1.01 | S. cerevisiae deletion strains, locus YOR270C, strain vph1, stronger effect = lower value 1 | S. cerevisiae deletion strains, locus YOR290C, strain snf2, stronger effect = lower value 0.969 | S. cerevisiae deletion strains, locus YOR316C, strain cot1, stronger effect = lower value 0.988 | S. cerevisiae deletion strains, locus YPL051W, strain arl3, stronger effect = lower value 1.01 | S. cerevisiae deletion strains, locus YPL055C, strain LGE1, stronger effect = lower value 1.07 | S. cerevisiae deletion strains, locus YPL078C, strain atp4, stronger effect = lower value 1.06 | S. cerevisiae deletion strains, locus YPL106C, strain sse1, stronger effect = lower value 1.04 | S. cerevisiae deletion strains, locus YPL240C, strain hsp82, stronger effect = lower value 1.01 | S. cerevisiae deletion strains, locus YPL241C, strain CIN2, stronger effect = lower value 1 | S. cerevisiae deletion strains, locus YPL256C, strain CLN2, stronger effect = lower value 1.04 | S. cerevisiae deletion strains, locus YPR119W, strain clb2, stronger effect = lower value 1 | S. cerevisiae deletion strains, locus YPR141C, strain kar3, stronger effect = lower value 0.993 | S. cerevisiae deletion strains, locus YPR163C, strain tif3, stronger effect = lower value 0.994 | S. cerevisiae deletion strains, locus YPR167C, strain met16, stronger effect = lower value 0.995 | S. cerevisiae deletion strains, strain wtn01, stronger effect = lower value 0.999 | S. cerevisiae strains, strain wild type, stronger effect = lower value 1.03
